Source: PubChem
Shown are actives, neighbours in structure and some others; about 1% of the full set was active somewhere.
RXFP1 antagonist – qHTS Assay for Antagonists of the Relaxin Receptor RXFP1. Relaxin receptor 1 (Homo sapiens), Q9HBX9. 0.59% of 350,000 active. activity change, negative = inhibition, % at 57.5 µM. HEK293-RXFP1, relaxin-stimulated cAMP HTRF, 30 min; hits give low values;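 active means activity change of -60% or lower, but not beyond a set lower limit; inconclusive means change between -60% and -40%, or beyond the set limit; inactive means change above -40%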; further: on the % scale 0 is the no-effect control and ±100 the full control effect
Target sequence (Q9HBX9 whole entry, looked up): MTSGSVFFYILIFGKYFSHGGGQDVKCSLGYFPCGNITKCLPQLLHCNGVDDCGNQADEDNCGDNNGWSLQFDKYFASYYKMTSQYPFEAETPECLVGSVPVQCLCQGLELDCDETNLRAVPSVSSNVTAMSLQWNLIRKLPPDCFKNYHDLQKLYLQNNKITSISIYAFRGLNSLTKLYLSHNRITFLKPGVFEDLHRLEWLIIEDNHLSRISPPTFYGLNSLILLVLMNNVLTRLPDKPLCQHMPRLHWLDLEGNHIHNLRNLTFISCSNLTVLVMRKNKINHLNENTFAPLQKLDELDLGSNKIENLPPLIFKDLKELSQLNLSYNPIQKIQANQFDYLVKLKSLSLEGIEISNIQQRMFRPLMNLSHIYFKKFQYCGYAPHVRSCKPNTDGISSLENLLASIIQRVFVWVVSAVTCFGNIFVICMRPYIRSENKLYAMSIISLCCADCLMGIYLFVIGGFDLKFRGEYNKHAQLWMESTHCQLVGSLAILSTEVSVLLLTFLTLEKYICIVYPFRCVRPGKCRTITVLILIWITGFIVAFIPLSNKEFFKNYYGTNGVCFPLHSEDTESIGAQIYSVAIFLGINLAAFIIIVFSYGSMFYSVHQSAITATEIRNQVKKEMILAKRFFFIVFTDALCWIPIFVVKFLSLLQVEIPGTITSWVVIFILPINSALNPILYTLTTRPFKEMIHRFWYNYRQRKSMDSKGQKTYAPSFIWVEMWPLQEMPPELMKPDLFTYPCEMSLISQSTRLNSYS
miR-21 reporter – qHTS Assay for Modulators of miRNAs and/orActivators of miR-21; Potency, µM (doses to about 38.3 µM), for inactives: at the top dose activity change, positive = activation, actives largely listed as activators; 340,000 tested, under 10 active; HeLa miR-21 FLuc reporter, luciferase, 48 h;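 further: % of control where 0% means no effect; miR-21 action dims this reporter so a rising signal means less miR-21 action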
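Luminescence from a firefly luciferase reporter carrying a miR-21 binding site downstream, stably expressed under a CMV promoter in HeLa cells that make miR-21 endogenously, reports miRNA modulation after 48 h compound exposure up to approximately 40uM final.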
KinaseGlo FLuc – Counterscreen for Luciferase (Kinase-Glo TM) Inhibition; 0.28% of 200,000 active; Kinase-Glo luciferase, ATP luminescence, 8 min; Potency, µM (top dose mostly 38.3 µM), for the others: at the top dose activity change, negative = inhibition, hits mostly inhibitors; further: potency means the concentration at half of the fitted maximal effect; on the % scale 0 is the no-effect control and ±100 the full control effect; nearly all actives have a fitted effect of over 60% in size
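Compound is pinned into ATP-containing buffer (10 uM ATP, imidazole pH 7.2, 7 mM MgCl2). Kinase-Glo luciferase reagent is then added. Light output is recorded following an 8-min room-temperature incubation.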
RXFP1 ag – qHTS Assay for Agonists of the Relaxin Receptor RXFP1. HEK293T-RXFP1 cAMP TR-FRET, 30 min; response scale: percent of porcine relaxin response, buffer zero. Potency, µM (highest dose often 57.5 µM), for the others: at the highest dose activation, actives largely listed as activators. 0.3% of 370,000 active. Relaxin receptor 1 (Homo sapiens), Q9HBX9; further: potency means the concentration at half of the fitted maximal effect; on the % scale 0 is the no-effect control and ±100 the full control effect; nearly all actives have a fitted effect of over 60% in size
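HEK293 cells stably expressing RXFP1, treated 30 min at 37C with compounds plus PDE4 inhibitor Ro 20174; cAMP measured by HTRF TR-FRET. Normalized to buffer and 29 nM porcine relaxin; EC50 by Hill fit.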
gsp antag – qHTS for Antagonists of gsp, the Etiologic Mutation Responsible for Fibrous Dysplasia/McCune-Albright Syndrome: qHTS; gsp-mutant cells, cAMP HTRF, 30 min; Potency, µM (top dose mostly 76.9 µM), inactives show top-dose activity change, negative = inhibition, most hits filed as inhibitors; 0.4% of 340,000 active; calls by dose curve; cell line not stated here;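 further: intracellular cAMP measured with PDE inhibitor Ro 20-1724 present during compound exposure; potency means the concentration at half of the fitted maximal effect; on the % scale 0 is the no-effect control and ±100 the full control effect; nearly all actives have a fitted effect of over 65% in size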
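Measurement of cellular cAMP by homogeneous time-resolved fluorescence following a 30 min compound exposure at 37C. The PDE inhibitor […] was present throughout; the assay buffer was DPBS with 0.05% BSA and 0.005% Tween 20.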
gsp ag – qHTS for Agonist of gsp, the Etiologic Mutation Responsible for Fibrous Dysplasia/McCune-Albright Syndrome: qHTS | Potency, µM (top dose mostly 76.9 µM), for the others: at the top dose activation (cAMP increase), most hits filed as activators | gsp mutant cells, cAMP HTRF, 30 min | 0.13% of 340,000 active; active means well fitted activation curve with a large enough effect; inconclusive means small, poorly fitted or top-dose-only effect, or another doubt; inactive means no such curve, though single readings can be large or run the other way; cell line not stated here;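 further: phosphodiesterase inhibitor Ro 20-1724 added with compounds to block cAMP breakdown; potency means the concentration at half of the fitted maximal effect; nearly all actives have a fitted effect of over 60% in size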
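Cells in DMEM/10% FBS with G418 were pretreated with compounds in DMSO plus […] (300 uM stock) for 30 min at 37C. cAMP was measured by HTRF (cAMP-d2 plus anti-cAMP antibody-K) after 30 min at room temperature.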
An asterisk follows results filed as active; ? = inconclusive; · = no result shown; [ ] = another dose, or the depositor's remark. Unless noted, the call rests on the fitted dose curve; in most records, active means well fitted curve in the direction sought with a large enough effect; inconclusive means small, poorly fitted or top-dose-only effect, or another doubt; inactive means no such curve, though single readings can be large; an effect the other way counts as inactive or inconclusive.

SMILES | RXFP1 antagonist | miR-21 reporter | KinaseGlo FLuc | RXFP1 ag | gsp antag | gsp ag
CCn1nc([N+](=O)[O-])c(C(C#N)c2nc3cc(C(F)(F)F)ccc3s2)c(Cl)c1=O (stereo not drawn) | ? | 21.1% | -25.9% | 0.6% | 28.2µM* | -26.1%
C/C(=N\NC(=O)c1c(C)nc2ccccn12)c1ccc(N2CCOCC2)cc1 | 4.9 | -17.1% | 0.3% | 14.1µM* | 7.9% | ?
COc1ccccc1OCCCCN1CCN(C(c2ccccc2)c2ccccc2)CC1 | -80.2* | 16.8% | 1.6% | -1.2% | -13.7% | 13.6%[15.4 µM]
CCc1nnc2c(N3CCN(c4cccc(C(F)(F)F)c4)CC3)nc3ccccc3n12 | -7.4 | -3.7% | · | 9.2% | · | ·
Cc1cccc(N2CCN(c3nc4ccc(C(=O)c5ccccc5)cc4n4cnnc34)CC2C)c1 (stereo not drawn) | -20.9 | 0.7% | · | 1.9% | · | ·
CCOC(=O)CCS(=O)(=O)c1nc(-c2ccccc2)cc(C(F)(F)F)n1 | · | ? | -0.2% | 0.8% | 29.4% | 0.6%
O=C(Nc1cccc(O)c1)C(=O)Nc1ccccn1 | -3.0 | 28.9% | 4.47µM* | -0.7% | 10.7% | -13.4%[15.4 µM]
COc1ccc(C(CCNCc2ccccc2)c2ccc(F)cc2)cc1 (stereo not drawn) | -1.1 | 24.7% | 5.6% | 0.0% | -2.7% | -3.9%
CC(=O)OCC1=C(C(=O)O)N2C(=O)[C@@H](NC(=O)Cc3cccs3)[C@@H]2SC1 | · | · | -5.7%[17.1 µM] | · | · | ·
OCC1(Cc2ccc(F)cc2F)CCCN(Cc2ccc(Cl)cc2)C1 (stereo not drawn) | -60.8* | -0.3% | · | -0.2% | 9.2% | -256.0%
CC(=O)N[C@H]1[C@H]([C@H](O)[C@H](O)CO)OC(C(=O)O)=C[C@@H]1N=C(N)N | -2.6 | · | · | · | · | ·
O=C(CSc1nc2ccc([N+](=O)[O-])cc2[nH]1)NC1CCCCC1 | -2.6 | 16.4% | 6.6% | 0.1% | 28.2µM* | 30.3%
Cc1ccnc(Nc2nc(-c3ccc(F)cc3)cs2)c1 | -66.3* | 27.2% | · | -0.4% | -26.6% | 2.3%[15.4 µM]
COc1ccc(N2C(=O)C3CCCN3C2c2ccc(C)o2)cc1 (stereo not drawn) | · | -2.3% | -2.8% | 3.4% | 50.1µM* | -5.8%
Cc1cc(C)n(-c2nc(NCCCN(C)C)c3c4c(sc3n2)COC(C)(C)C4)n1 | -9.5 | -10.2% | · | -2.6% | 3.6% | 6.1%[15.4 µM]
CCN1C(=O)C2(c3ccccc31)c1c(oc3ccc(C)cc3c1=O)C(=O)N2CCCOC(C)C (stereo not drawn) | · | 1.1% | · | 2.5% | · | ·
CO[C@@H]1/C=C\O[C@]2(C)Oc3c(C)c(O)c4c(O)c(cc(O)c4c3C2=O)NC(=O)/C(C)=C\C=C/[C@H](C)[C@@H](O)[C@H](C)[C@H](O)C(C)[C@H](OC(C)=O)[C@@H]1C (stereo partly drawn) | · | · | -0.3%[7.66 µM] | · | · | ·
COc1ccc(C(=O)Nc2ccccc2C(N)=O)cc1 | 0.4 | -49.9% | ? | -0.5% | -13.9% | 23.2%
O=C(CCS(=O)(=O)c1ccccc1)Nc1nc2cc3c(cc2s1)OCO3 | -5.4 | -28.3% | · | 0.2% | 50.1µM* | -2.9%
Cc1cc(N2CCN(C)CC2)nc2ccc(NC(=O)Nc3ccc(Cl)cc3)cc12 | -1.7 | -28.8% | · | -2.5% | · | ·
CCOc1ccc2nc(N3CCCC(C(=O)Nc4cccc(Cl)c4C)C3)sc2c1 (stereo not drawn) | -19.7 | -37.5% | · | 2.4% | · | ·
Oc1cccc(Nc2nc(O)c(/C=C3\C=Nc4ccccc43)s2)c1 | -1.0 | -65.3% | · | 1.1% | ? | ?
CCCC(=O)NC(c1ccccc1Cl)c1ccc2cccnc2c1O (stereo not drawn) | -81.7* | 23.6% | · | 1.4% | -6.1% | 13.7%
CCOC(=O)C(CC)Sc1ccc2nnc(-c3cccnc3)n2n1 (stereo not drawn) | -0.3 | -20.9% | 2.7% | 17.8µM* | 17.4% | 46.3%[15.4 µM]
CN(CC(=O)Nc1nc2ccccc2s1)S(=O)(=O)c1ccc(Cl)cc1 | -17.8 | 0.1% | -2.5% | 0.2% | 31.6µM* | -6.7%
SMILES | RXFP1 antagonist | miR-21 reporter | KinaseGlo FLuc | RXFP1 ag | gsp antag | gsp ag
C=C(CN(C)C)C(=O)c1cc(C)ccc1C | -108.8* | · | · | · | ? | ?
Cc1ccccc1C(=O)N1CCC(C(=O)Nc2nccs2)CC1 | -1.5 | 1.1% | -0.8% | 1.5% | -3.2% | ?
C[C@H](Cc1ccccc1)Nc1ncnc2c1ncn2[C@@H]1O[C@H](CO)[C@@H](O)[C@H]1O | · | · | · | 11.2µM* | -7.2% | ·
Cc1cc2n(n1)CCC(=O)N2Cc1ccc(C(=O)Nc2ccc(F)cc2F)cc1 | -3.0 | 12.0% | · | 2.6% | · | ·
CC(C)CCn1c(SCc2ccc(F)cc2Cl)nc2ccsc2c1=O | -5.4 | -5.6% | · | 2.0% | · | ·
CCn1c(N2CCN(S(=O)(=O)c3ccc(Cl)cc3)CC2)nc2ccccc21 | -20.0 | ? | 1.7% | -0.6% | 31.6µM* | -7.9%[15.4 µM]
CN(CC(=O)Nc1nc2ccccc2s1)S(=O)(=O)c1ccc(Br)cc1 | -35.4 | 12.5% | -4.1% | -5.8% | 39.8µM* | -9.6%
O=P(CCCCCCCCCP(=O)(c1ccccc1)c1ccccc1)(c1ccccc1)c1ccccc1 | -72.2* | ? | -2.0% | -0.5% | 39.8µM* | -25.7%
Cc1c(Cl)cccc1-n1nc(C)c2c(C)cc(=O)n(CC(=O)N3CCCc4ccccc43)c21 | · | 15.7% | · | -0.2% | · | ·
COc1cc(C)ccc1OCC(=O)OCC(=O)c1[nH]c(C)c(C(C)=O)c1C | -32.0 | · | · | · | -17.8% | 8.6%[15.4 µM]
COc1ccc(S(=O)(=O)Nc2cccc(S(=O)(=O)N3CCCCC3)c2)cc1 | -2.6 | · | · | · | -6.1% | ?
Cc1ccc(-c2noc(C3CCCN(C(=O)c4ccccc4Br)C3)n2)cc1 (stereo not drawn) | 5.9 | 0.5% | · | -0.1% | 44.7µM* | -13.8%
CCCC1=Nc2cc(C(=O)NCCN3CCOCC3)ccc2Sc2ccccc21 | -99.7* | 4.7% | · | -4.1% | -10.7% | 19.3%
Brc1ccsc1-c1csc(-c2ccncc2)n1 | -2.8 | -51.0% | · | 17.6% | -2.8% | 17.8µM*
Cc1cc(NC(=O)c2ccccc2)ncc1NC(=O)c1cccs1 | -6.5 | -53.0% | 11.2µM* | 0.2% | 1.3% | -1.4%
CCO[C@H](Cc1ccc(OCCc2ccc(OS(C)(=O)=O)cc2)cc1)C(=O)O | -26.6 | · | · | · | · | ·
COc1ccccc1CNC(=O)c1ccc(C)c(-n2cnc3cccnc32)c1 | 0.9 | -10.7% | · | 0.0% | · | ·
CC(C)(C)OC(=O)N[C@@H](Cc1ccccc1)c1nnc(S(=O)(=O)Cc2cccc(F)c2)o1 | -119.0* | ? | 6.0% | 0.6% | 9.7% | 5.6%
O=C1C=CC(=O)N1Cc1ccncc1 | -4.2 | · | · | · | 1.5% | 6.9%
Cn1nc(-c2ccc(Cl)cc2)nc2c(=O)n(C)c(=O)nc1-2 | · | ? | -9.3% | 4.47µM* | · | ·
Cc1ccccc1C(=O)Nc1ccc(C(=O)N2CCCC(O)c3cc(Cl)ccc32)c(C)c1 (stereo not drawn) | -18.7 | · | · | · | · | ·
